Experimental findings from PubChem BioAssay (NCATS) are described below.

Records with an inconclusive call do not appear. The source made the active and inactive calls. Calls follow the shape of the dose curve; as a rule, active = well fitted curve in the direction sought with a large enough effect; inconclusive = small, poorly fitted or top-dose-only effect, or another doubt; inactive = no such curve, though single readings can be large; an effect the other way counts as inactive or inconclusive.

Experiment [1] is described as follows: qHTS of pediatric cancer cell lines to identify multiple opportunities for drug repurposing: Primary screen for Saos-2 cells (AID 1347097). Also: nearly all actives have a fitted effect of over 40% in size. The method in brief:
(§1)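 Primary screen of approved and investigational compounds on cells in growth media at 37 degrees C, 5% CO2. MIPE set at 11-point and NPC set at 8-point dilutions; viability scored by ATP-based luminescence at 48 hours.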
On the technique in general: qHTS replaces the single test concentration by a dilution series.

Experiment [2] in a line: qHTS of pediatric cancer cell lines to identify multiple opportunities for drug repurposing: Primary screen for NB1643 cells (AID 1347099). Also: nearly all actives have a fitted effect of over 50% in size. The essentials: as §1
Experiment [3] can be described thus: qHTS of pediatric cancer cell lines to identify multiple opportunities for drug repurposing: Primary screen for LAN-5 cells (AID 1347100). The essentials:
(§2)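 Cells (500-1,000/well) rested 5 h, then received compounds for 48 h; metabolically active cells were measured by CellTiter-Glo luminescence. Final concentrations spanned up to 46 µM (MIPE, 11-point) or 0.59 nM-46 µM (NPC, 8-point) in primary screens, 11-point in follow-ups.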

A short description of experiment [4]: qHTS of pediatric cancer cell lines to identify multiple opportunities for drug repurposing: Primary screen for Rh18 cells (AID 1347102). Also: nearly all actives have a fitted effect of over 65% in size. The essentials:
as §2

Experiment [5] in a line: qHTS of pediatric cancer cell lines to identify multiple opportunities for drug repurposing: Primary screen for MG 63 (6-TG R) cells (AID 1347105). Also: nearly all actives have a fitted effect of over 50% in size. The essentials: as §1
Experiment [6] is described as follows: qHTS of pediatric cancer cell lines to identify multiple opportunities for drug repurposing: Primary screen for BT-12 cells (AID 1347101). Also: nearly all actives have a fitted effect of over 25% in size. The essentials:
as §2

Experiment [7] is described as follows: qHTS of pediatric cancer cell lines to identify multiple opportunities for drug repurposing: Primary screen for control Hh wild type fibroblast cells (AID 1347106). Also: nearly all actives have a fitted effect of over 55% in size. The essentials: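 Cells (500-1,000/well) in growth media were settled 5 h at 37 degrees C, then given compounds for 48 h. Viability was read as CellTiter-Glo luminescence. Primary runs used MIPE at 11 points (0.78 nM-46 µM) and NPC at 8 points (0.59 nM-46 µM); follow-ups used 11 points.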

The nature of experiment [8]: qHTS of pediatric cancer cell lines to identify multiple opportunities for drug repurposing: Primary screen for OHS-50 cells (AID 1347103). Also: nearly all actives have a fitted effect of over 40% in size. The method in brief: as §2
The nature of experiment [9]: qHTS of pediatric cancer cell lines to identify multiple opportunities for drug repurposing: Primary screen for RD cells (AID 1347104). Also: nearly all actives have a fitted effect of over 55% in size. The essentials: as §1
Potency is read from the fitted curve at half-maximal effect.

For the molecule `COc1ccc(Cn2ccc3ccc(C(=O)NO)cc32)cc1`, the Potency result in experiment [1], in experiment [4] and in experiment [5] was “inactive” throughout. Also, the Potency is 14.8 µM (active) in experiment [2] and 20.9 µM (active) in experiment [3].
For `Cc1ccc(S(=O)(=O)OCC(=O)Nc2ccc(C(=O)O)c(O)c2)cc1`, the Potency entry in experiment [1], in [6], in experiment [4], in experiment [5] and in [7] was “inactive” each time. Moreover, the Potency was 18.7 µM (active) in experiment [2] and 2.35 µM (active) in [3].
Take `COc1cc2ncnc(Nc3cc(Br)c(O)c(Br)c3)c2cc1OC`: the Potency is 20.9 µM (active) in [1]; 1.32 µM (active) in experiment [2]; 16.6 µM (active) in experiment [3]; 27.3 µM (active) in experiment [8]; 0.935 µM (active) in [9]. Also, the Potency entry in experiment [4] and in [7] was “inactive” throughout.
Regarding `CN[C@@H]1[C@@H](O)[C@@H](O[C@@H]2[C@@H](O)[C@H](O[C@H]3O[C@H](CN)[C@@H](O)[C@H](O)[C@@H]3O)[C@@H](N)C[C@@H]2NC(=O)[C@@H](O)CN)OC[C@]1(C)O`, the Potency result in experiment [1], in experiment [2], in [3], in experiment [6], in experiment [4] and in experiment [8] was “inactive” each time. In addition, the Potency result in experiment [9], in experiment [5] and in [7] was “inactive” throughout.
Turning to `N#Cc1c(N(CC(=O)O)CC(=O)O)sc(C(=O)O)c1CC(=O)O`, the Potency result in [1], in experiment [2], in [3], in experiment [6], in experiment [4] and in [8] was “inactive” in each case. Further, the Potency entry in experiment [9] and in [5] was “inactive” each time.
`NC(=O)c1ccc(N(C(N)=O)c2c(F)cccc2F)nc1-c1ccc(F)cc1F`: the Potency result in experiment [1], in experiment [2], in experiment [3], in experiment [6], in experiment [9] and in experiment [5] was “inactive” each time. In experiment [7], the Potency entry is “inactive”.
For the molecule `C[C@H]1O[C@@H](n2cc(F)c(=O)[nH]c2=O)[C@H](O)[C@H]1O`, the Potency entry in [1], in experiment [4], in experiment [8] and in [7] was “inactive” each time. Further, the Potency in [2] was 18.7 µM (active); in experiment [3] it was 13.2 µM (active); in experiment [6], 27.3 µM (active).
In the case of `CN[C@@H](C)[C@H]1[C@H](O)C[C@@]2(C)[C@@H]3CC[C@H]4C(C)(C)[C@@H](NC)CC[C@@]45C[C@@]35CC[C@]12C`, the Potency result in experiment [1], in experiment [2], in [3], in experiment [6], in [4] and in experiment [5] was “inactive” each time. Further, the Potency entry in [7] was “inactive”.
On to `C[C@@]1(C(=O)Nc2ccc(F)nc2)CCCN1c1nc(Nc2cc(C3CC3)[nH]n2)c2cccn2n1`, for which the Potency was 1.05 µM (active) in [1]; 0.0935 µM (active) in [2]; 0.0264 µM (active) in experiment [3]; 16.6 µM (active) in [4]; 0.968 µM (active) in experiment [8]; 11.8 µM (active) in experiment [5]. The Potency in experiment [7] is 20.9 µM (active). Besides, in experiment [6], the Potency result is “inactive”.
Regarding `CC(C)(OCc1nn(Cc2ccccc2)c2ccccc12)C(=O)O`, the Potency result in experiment [1], in [2], in [3], in experiment [6], in experiment [4] and in [8] was “inactive” in each case. Moreover, the Potency entry in experiment [5] and in [7] was “inactive” in each case.
Take `NCc1c[nH]c(=S)n1[C@H]1CCc2c(F)cc(F)cc2C1`: the Potency in [1] is 18.7 µM (active); in experiment [2], 9.35 µM (active); in experiment [3], 23.5 µM (active); in experiment [4] it was 16.6 µM (active); in experiment [9], 33.2 µM (active).
For the molecule `CC(C)(F)C[C@H](N[C@@H](c1ccc(-c2ccc(S(C)(=O)=O)cc2)cc1)C(F)(F)F)C(=O)NC1(C#N)CC1`, the Potency result in experiment [1], in experiment [2], in experiment [3], in [6], in experiment [5] and in experiment [7] was “inactive” each time.
As to `Oc1cc(O)cc(C=Cc2ccc(O)c(O)c2)c1`, the Potency was 5.26 µM (active) in experiment [1], 20.9 µM (active) in experiment [2], 13.2 µM (active) in experiment [3] and 24.3 µM (active) in experiment [6]. The Potency entry in experiment [7] is “inactive”.
`O=C(O)C1=CC(O)C(O)[C@H](O)C1` (some centres undefined): the Potency entry in [1], in [2], in experiment [3], in experiment [6], in experiment [4] and in experiment [8] was “inactive” throughout. Also, the Potency result in experiment [5] and in experiment [7] was “inactive” in each case.
On to `CC(C)(C)c1nc(-c2cccc(NS(=O)(=O)c3c(F)cccc3F)c2F)c(-c2ccnc(N)n2)s1`, for which the Potency entry in experiment [1], in [3], in [6], in experiment [4], in experiment [8] and in experiment [5] was “inactive” each time. Moreover, in experiment [2], the Potency is 18.7 µM (active).
On to `Nc1ccc(-c2ccc3ncc4ccc(=O)n(-c5cccc(C(F)(F)F)c5)c4c3c2)cn1`, for which the Potency in experiment [1] is 0.148 µM (active); in experiment [2] it was 0.418 µM (active); in [3] it was 0.0296 µM (active); in experiment [6] it was 3.43 µM (active); in experiment [4], 0.148 µM (active); in [8], 0.0069 µM (active). Further, the Potency was 0.235 µM (active) in experiment [9] and 0.0009 µM (active) in experiment [5].
For `Cn1c(=O)c(-c2c(Cl)cccc2Cl)cc2cnc(Nc3cccc(C(=O)O)c3)nc21`, the Potency in [1] is 0.743 µM (active). In addition, the Potency result in experiment [2], in [3], in experiment [6], in experiment [9] and in [7] was “inactive” in each case.
Regarding `C[C@@H]1C[C@H]2[C@@H]3CCC4=CC(=O)C=C[C@]4(C)[C@@]3(F)[C@@H](O)C[C@]2(C)[C@@]1(O)C(=O)CO`, the Potency entry in experiment [1], in experiment [2], in [3], in experiment [6], in experiment [4] and in experiment [9] was “inactive” each time. Further, the Potency entry in experiment [7] is “inactive”.
On to `Cc1cc2nc3c(=O)[nH]c(=O)nc-3n(CC(O)C(O)C(O)CO)c2cc1C` (centres undefined), for which the Potency result in experiment [1], in experiment [3], in experiment [6], in experiment [4], in [8] and in experiment [9] was “inactive” throughout. Besides, the Potency result in experiment [5] and in [7] was “inactive” in each case. In [2], the Potency is 23.5 µM (active).
As for `COc1nc(C)cnc1NS(=O)(=O)c1cccnc1-c1ccc(-c2nnco2)cc1`, the Potency entry in experiment [1], in [2], in experiment [3], in experiment [6], in experiment [8] and in experiment [5] was “inactive” each time. For the same molecule, the Potency result in experiment [7] is “inactive”.
With `O=C(O)CCC=CCC[C@@H]1[C@H](N2CCCCC2)[C@@H](O)C[C@@H]1OCc1ccc(-c2ccccc2)cc1`, the Potency result in experiment [1], in experiment [3], in experiment [6], in experiment [4] and in experiment [5] was “inactive” throughout. Further, the Potency in experiment [2] was 5.9 µM (active).
Take `CC(C)(C)c1[nH]cnc1C=c1[nH]c(=O)c(=Cc2ccccc2)[nH]c1=O`: the Potency in experiment [1] was 0.136 µM (active); in experiment [2] it was 48.1 µM (active); in [3] it was 0.001 µM (active); in experiment [6], 0.0111 µM (active); in experiment [8] it was 35.2 µM (active); in experiment [9], 34 µM (active). For the same molecule, in [7], the Potency entry was “inactive”.
